{"source": "PubChem BioAssay (EPA / NIEHS)", "note": "Calls of active or inactive are those of the source. The calls were made as follows: active = hit-call score of the fitted dose curve at least 0.9, where 1 is the maximum; inactive = score below 0.9.", "data": [{"experiment": "ATG_GRE_CIS: Attagene CIS-FACTORIAL HepG2 Assay for human Glucocorticoid Response Elements (GRE) (AID 2282947)", "settings": "HepG2 GRE cis-reporter, Attagene multiplex mRNA; actives raise or lower the signal", "experimental": "ATG_CIS is a cell-based, multiplexed-readout assay that uses HepG2, a human liver cell line, with measurements taken at 24 hours after chemical dosing in a 24-well plate.ATG_GRE_CIS is one of 52 assay component(s) measured or calculated from the ATG_CIS assay. It is designed to make measurements of mRNA induction, a form of inducible reporter, as detected with fluorescence intensity signals by Reverse transcription polymerase chain reaction (RT-PCR) and Capillary electrophoresis technology.Data from the assay component ATG_GRE_CIS was analyzed into 1 assay endpoint. This assay endpoint, ATG_GRE_CIS, was analyzed with bidirectional fitting relative to DMSO as the negative control and baseline of activity. Using a type of inducible reporter, measures of mRNA for gain or loss-of-signal activity can be used to understand the reporter gene at the transcription factor-level as they relate to the gene NR3C1. Furthermore, this assay endpoint can be referred to as a primary readout, because this assay has produced multiple assay endpoints where this one serves a reporter gene function. To generalize the intended target to other relatable targets, this assay endpoint is annotated to the nuclear receptor intended target family, where the subfamily is steroidal.\nHuman liver HepG2 cells are transiently transfected with multiple reporter transcription units (MRTUs) in 6-well plates using FuGene 6 reagent (Roche; 3 ml FuGene/1 mg DNA). The MRTU constructs are regulated by a cis-regulating element (promoter). […] A major difference between the CIS and TRANS system is that in CIS activities of endogenous TFs are measured, whereas the TRANS assay evaluates changes in activities of exogenous, chimeric NR-Gal4 proteins. […] At the end of 24 hour incubation, total RNA was isolated using TriZol reagent (Invitrogen). The isolated RNA is then reverse-transcribed using oligo(dT) primer and Mo-MLV reverse transcriptase (Invitrogen) with DNAse I (Ambion) treatment for 30 min. The one-tenth of the produced cDNA was amplified by PCR using Taq DNA polymerase (Invitrogen) and two reporter sequence-specific primers. The PCR products were fluorescently labeled by primer extension with 6-arboxyfluorescein (6-FAM) 5'-labeled reporter sequence-specific primer (2 min at 95 C, 20 s at 68 C and 10 min at 72 C) and these products were digested with 5U of HpaI (New England Biolabs) for 2h at 37 C. The fragments were purified using Qiaquick PCR columns (Qiagen), analyzed on an ABI 3130xL genetic analyzer (Applied Biosystems) with peak positions identified by using a set of X-rhodamine (ROX)-labeled MapMarker1000 molecular weight standards (BioVentures). The raw capillary electrophoresis data was processed using Attagraph software (Attagene).", "values": [{"molecule": "Oc1ccc(O)cc1", "outcome": "inactive"}, {"molecule": "CCCCCCC(C=O)=Cc1ccccc1", "outcome": "inactive"}, {"molecule": "O=[Si]=O", "outcome": "inactive"}, {"molecule": "CCCCCCCCCCCCCCOS(=O)(=O)O", "outcome": "inactive"}, {"molecule": "CCc1cc(C2=C(C(=O)O)N(c3ccccc3C(F)(F)F)S(=O)(=O)c3ccccc32)cc2c1OCO2", "outcome": "inactive"}, {"molecule": "NC(=Nc1ccccc1)Nc1ccccc1", "outcome": "inactive"}, {"molecule": "O=C(NS(=O)(=O)/C=C/c1cccs1)c1ccc(F)cc1Br", "outcome": "inactive"}, {"molecule": "CCCCC(CC)CO", "note": "(stereo not given)", "outcome": "inactive"}, {"molecule": "CC(C)NCC(O)c1ccc(O)c(O)c1", "note": "(stereo not given)", "outcome": "inactive"}, {"molecule": "N[C@@H](Cc1c[nH]c2ccccc12)C(=O)O", "outcome": "inactive"}, {"molecule": "COC(=O)CCCC(=O)OC", "outcome": "inactive"}, {"molecule": "O=Cc1ccccc1C=O", "outcome": "inactive"}, {"molecule": "CC(=O)OCC(COC(C)=O)OC(C)=O", "outcome": "inactive"}, {"molecule": "O=C(O)CN(CC(=O)O)CC(=O)O", "outcome": "inactive"}, {"molecule": "CN(C)CCCN1c2ccccc2Sc2ccc(Cl)cc21", "outcome": "inactive"}, {"molecule": "CCCCC(CC)COC(=O)CCCCCCCC(=O)OCC(CC)CCCC", "note": "(stereo not given)", "outcome": "inactive"}, {"molecule": "O=C(Oc1ccccc1)c1cccc(C(=O)Oc2ccccc2)c1", "outcome": "inactive"}, {"molecule": "O=C1O[C@H]([C@H](O)CO)C(O)=C1O", "outcome": "inactive"}, {"molecule": "CC(=O)OC1CC(C)OC(C)O1", "note": "(stereo not given)", "outcome": "inactive"}, {"molecule": "C#CC(O)C(CC)CCCC", "note": "(stereo not given)", "outcome": "inactive"}, {"molecule": "Cc1cc(SC2=C(O)C[C@@](CCc3ccc(N)cc3)(C(C)C)OC2=O)c(C(C)(C)C)cc1CO", "outcome": "inactive"}, {"molecule": "CN(C)C(=O)NC1(c2ccccc2)CCN(CC[C@@]2(c3ccc(F)c(F)c3)CN(C(=O)c3ccccc3)CCO2)CC1", "outcome": "inactive"}, {"molecule": "CCCCOC(=O)CCCCC(=O)OCCCC", "AC50": "178 µM (active)"}, {"molecule": "CC(N)=O", "outcome": "inactive"}, {"molecule": "CCc1nc(N)nc(N)c1-c1ccc(Cl)cc1", "outcome": "inactive"}, {"molecule": "CS(=O)(=O)c1ccc([C@@H](C[C@H]2CCC(=O)C2)C(=O)Nc2cnccn2)cc1Cl", "outcome": "inactive"}, {"molecule": "O=C1NC(=O)C(c2ccccc2)(c2ccccc2)N1", "outcome": "inactive"}, {"molecule": "S=c1[nH]c2ccccc2s1", "outcome": "inactive"}, {"molecule": "CCCCc1nc2cccnc2n1Cc1ccc(-c2ccccc2-c2nnn[nH]2)cc1", "outcome": "inactive"}, {"molecule": "O=C1c2c(O)cccc2Cc2cccc(O)c21", "outcome": "inactive"}, {"molecule": "CCCC(=O)O", "outcome": "inactive"}, {"molecule": "COC(=O)CCC(=O)OC", "outcome": "inactive"}, {"molecule": "Oc1ccccc1O", "outcome": "inactive"}, {"molecule": "COc1ccc(OC(F)(F)F)cc1CN[C@H]1CCCN[C@H]1c1ccccc1", "outcome": "inactive"}, {"molecule": "Nc1nc(=S)c2[nH]cnc2[nH]1", "outcome": "inactive"}, {"molecule": "CC(C)c1cccc(C(C)C)c1NC(=O)NS(=O)(=O)c1cc(C(C)(C)O)co1", "outcome": "inactive"}, {"molecule": "CC(C)OC(=O)C(C)(C)Oc1ccc(C(=O)c2ccc(Cl)cc2)cc1", "outcome": "inactive"}, {"molecule": "Cc1cc(Cc2ccc(N)c(C)c2)ccc1N", "outcome": "inactive"}, {"molecule": "CCCCCCC(CCCCCCCCCCC(=O)OCC(COC(C)=O)OC(C)=O)OC(C)=O", "note": "(stereo not given)", "outcome": "inactive"}, {"molecule": "CCCCCCCCCC[N+](C)(C)[O-]", "outcome": "inactive"}]}]}
